Among all 290,000 compounds or so, about 3,000 (1%) were called active. Only a selection was taken, and actives are over-represented in it overall. Values without a mark were called inactive. Cut-off read from the data, not from the text of the source: active = inhibition mostly above about 36% (no sharp cut-off); inactive = mostly below about 34%.
Assay: NOD1 signaling inhibitors, primary screen, cell-based, luminescence, uHTS (AID 1578);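 note: HEK-293T reporter cells stimulated with the NOD1 agonist gamma-tri-DAP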
Settings: NOD1-driven NF-kB luciferase reporter cells, at 4 µM, active compounds read high

SMILES	inhibition
Cc1ccc(NC(=O)CSc2nnc(/N=C/N(C)C)s2)cc1	-37.6%
CC1CCN(c2ccc([N+](=O)[O-])cc2C(=O)O)CC1	-6.6%
O=C(CC1COc2ccccc2O1)Nc1ccccn1 (configuration not stated)	-29.1%
CC(=O)c1ccc(OCC(=O)NC(=O)NC2CCCCC2)cc1	6.2%
CCN(CC)c1ccc(N=Cc2ccc([N+](=O)[O-])o2)cc1	-31.4%
COc1ccc(Cl)cc1N/C(N)=N/c1nc(CSc2ccc(C)cc2)cc(=O)[nH]1	-6%
CN(C)N(C)C(=O)C(O)(c1ccccc1)c1ccccc1	-18.6%
COc1ccc(-c2nc(CN3CCN(c4cc(C)nc(C)c4)CC3)c(C)o2)c2ccccc12	-23.4%
CCOC(=O)c1c(-c2ccc(C)o2)csc1NC(=S)NC(=O)c1ccc(F)cc1	37.3%
O=C(Nc1ccc(Br)c(C(F)(F)F)c1)c1ccccc1	7.5%
COc1ccc2[nH]c(=O)c(CNc3ccccc3C)cc2c1	-10.6%
OCCC1CN(Cc2cccc3nonc23)CCN1C1CCCCC1 (configuration not stated)	-25.9%
Cn1ncnc1SCc1cn2cccnc2n1	-16.1%
CCN(CC)S(=O)(=O)c1ccc(C(=O)NCCCn2ccnc2)cc1	-65.6%
COc1ccc(CC(=O)Nc2ncc([N+](=O)[O-])s2)cc1OC	-65%
Fc1ccc(-c2cnn3c(-c4ccncc4)ccnc23)cc1	-51.9%
COc1ccc(/C=N/NC(=O)CSCc2ccc([N+](=O)[O-])cc2)cc1OC	-10.4%
CCCN1C(=S)c2ccccc2C1c1ccccc1 (configuration not stated)	35.5%
COc1ccccc1CN1CC(C(=O)NCCc2ccc(Cl)cc2)CC1=O (configuration not stated)	-8.7%
COc1ccc(C(=O)O/N=C(\N)c2ccccn2)cc1	84.1% (active)
CCNc1nc(NC(C)C)nc(Oc2ccc(/C=N/O)cc2)n1	-10.5%
CC(NS(=O)(=O)c1ccc2[nH]c(=O)c(=O)[nH]c2c1)C(=O)O (configuration not stated)	-25.3%
CN(C)S(=O)(=O)N1CCC(Oc2ccc(C(=O)NC3CCCCC3)cc2)CC1	-24.9%
O=C(CSCc1cnn(-c2ccccc2)c1-n1cccc1)NCc1cccnc1	60.7% (active)
CN(C)Cc1ccc(F)cc1Sc1ccc(Cl)cc1Cl	-13.9%
N#C/C(=C\c1ccc(O)c([N+](=O)[O-])c1)C(=O)NCc1ccccc1	-13.6%
O=C1c2ccccc2C(=O)C12OC2c1ccc(Cl)cc1Cl (configuration not stated)	36.6%

— PubChem BioAssay AID1578 (Sanford-Burnham Center for Chemical Genomics, 2009)
